# Assays:
# Assay type in all cases: functional
# [1] = system: Plasmodium falciparum; assay: GSK_TCMDC: Inhibition of Plasmodium falciparum 3D7 in whole red blood cells, using parasite LDH activity as an index of growth. Test compounds present at 2uM
# [2] = system: Plasmodium falciparum; assay: GSK_TCMDC: Inhibition of Plasmodium falciparum Dd2 in whole red blood cells, using parasite LDH activity as an index of growth. Test compounds present at 2uM
# [3] = system: HepG2; assay: GSK_TCMDC: Percent inhibition of human HepG2 cell line. Test compounds present at 10uM.
Compound,Inhibition [1] [%],Inhibition [2] [%],Inhibition [3] [%]
c1ccc(-n2cncn2)cc1,93,96,0
O=C(Nc1ccc2c(c1)CCC2)c1cccc(N2CCN(c3ccncc3)CC2)c1.O=C(O)C(F)(F)F,92,22,35
COc1ccc(CNC2Cc3ccccc3C2)cc1-c1ccc(S(=O)(=O)NCCN2CCCC2)c(F)c1.O=C(O)C(F)(F)F,100,69,44
CCN1CCCC1CNC(=O)c1cc2c(-c3ccc(Cl)cc3)nn(C)c2s1 (stereo unspecified),96,20,27
Cc1[nH]c(C)c(Cc2ccc(Oc3ccc(OC(F)(F)F)cc3)cc2)c(=O)c1Br,96,87,29
Cc1ccc(S(=O)(=O)Nc2ccc(Nc3nccc(Nc4cccc5[nH]ncc45)n3)cc2)cc1,90,5,57
N#Cc1ccc2[nH]cc(CN3CCC4(CC3)CN(CCNCc3ccccc3)C(=O)CO4)c2c1.O=C(O)C(F)(F)F,98,0,0
FC(F)(F)c1cccc(CNCC2CCN(CC3CCCCC3)CC2)c1.O=C(O)C(F)(F)F,100,24,21
Nc1ncc(-c2ccc3[nH]ccc3c2)c2ccc(-c3ccncc3)cc12,100,100,42
COc1ccc2nccc(NC(=O)CNCc3ccc(-c4ccccc4)cc3)c2c1,100,35,11
CCCn1c(Sc2ccc(C#N)c([N+](=O)[O-])c2)nnc1-c1ccc(N(C)C)cc1,97,98,18
CN(C)CCNC(=O)[C@H](Cc1ccccc1)NC(=O)c1ccc(O)c(-c2ccc(Cl)c(Cl)c2)c1,98,0,0
C#CCOc1ccc(N2C(N)=NC(N)=NC2(C)C)cc1.Cl,94,0,43
CC1CCCN(Cc2c(O)ccc3c(O)c(-c4nc5ccccc5s4)c(=N)oc23)C1 (stereo unspecified),100,99,20
NC(=O)c1cc2nc(Nc3ccc(F)cc3)nc(NC3CCC3)c2[nH]1.O=CO,100,100,0
CC1(C)N=C(N)N=C(N)N1OCc1cc2ccccc2cc1CON1C(N)=NC(N)=NC1(C)C,92,51,0
Cc1ccc(NC(=O)c2cnc(N3CCN(c4ccncc4)CC3)c(Cl)c2)cc1.O=C(O)C(F)(F)F,94,24,25
CS(=O)(=O)N1CC2(CCN(CCC(NC(=O)Nc3ccccc3)c3ccc(Cl)c(Cl)c3)CC2)c2ccccc21 (stereo unspecified),99,72,23
COc1cc(Cc2cnc(NCCN3CCNCC3)nc2N)ccc1OCc1ccc(C(F)(F)F)cc1,98,4,12
Cc1cccc2nc(-c3ccc(-c4ccc(CNCc5ccc(CN)cc5)cc4)s3)[nH]c12.O=C(O)C(F)(F)F,100,85,4
Fc1ccc2[nH]c(-c3cccc(-c4ccc(CN5CCN(c6ccncc6)CC5)cc4)c3)nc2c1.O=C(O)C(F)(F)F,100,67,39

Compound,Inhibition [1] [%],Inhibition [2] [%],Inhibition [3] [%]
O=C(/C=C/c1ccc(Cl)c(Cl)c1)NC1CCC(CN2CCC(c3coc4ccccc34)CC2)CC1 (stereo unspecified),100,41,40
O=C(Nc1cccc(-c2cccc(-c3nc4cc(F)ccc4[nH]3)c2)c1)c1ccncc1,92,24,28
CCCCN(CCCC)CCC(O)C(=Cc1ccc(Cl)cc1Cl)c1ccc(C(F)(F)F)cc1N (stereo unspecified),100,99,0
Nc1ccc(Oc2ccc(Cc3cnc(N)nc3N)cc2)cc1,86,5,10
Cc1ccc2c(=NN=Cc3ccc(N(C)C)cc3)cc(C)[nH]c2c1,99,46,0
COc1cccc(NC(=O)c2cc(C(=O)Nc3cccc(OC)c3)cc([N+](=O)[O-])c2)c1,99,61,1
S=C(NN=Cc1ccccn1)NC1CC2C=CC1C2 (stereo unspecified),99,96,51
Cc1ccc(CON2C(N)=NC(N)=NC2(C)C)c(Cl)c1.Cc1ccc(CON2C(N)=NC(N)=NC2(C)C)cc1Cl,91,96,67
COc1cc(-c2nc(-c3ccc([N+](=O)[O-])cc3)c(-c3ccccc3)[nH]2)cc(OC)c1O,98,56,7
O=C(Nc1ccc(-c2cccc(CN3CCC(O)CC3)c2)cc1)c1cccc(Cl)c1.O=C(O)C(F)(F)F,94,14,50
CCOc1ccc(-c2nc(NC(=O)CS(=O)(=O)c3ccccc3)sc2C)cc1,100,59,6
CC1CN(c2ccc(C(=O)NCC3CC3)cc2NC(=O)OCc2ccccc2)CC(C)O1.O=C(O)C(F)(F)F (stereo unspecified),91,76,0
C=CCOC1OC(COC(c2ccccc2)(c2ccccc2)c2ccccc2)C(OC(C)=O)C(OC(C)=O)C1NC(C)=O (stereo unspecified),93,66,0
Cc1ccc(NC(=O)NC2CCN(c3ccnc4cc(Cl)ccc34)C2)cc1.O=C(O)C(F)(F)F (stereo unspecified),100,96,19
CC(=NNC(=N)N)c1ccc2c(ccc3ccccc32)c1.Cl,100,15,47
O=c1cc(NCCCNCc2cccc3c2OC(F)(F)O3)[nH]c2ccccc12,88,15,4
COc1ccc(NC(=O)Nc2ccc(-c3cccc(-c4nc5ccccc5[nH]4)c3)cc2)cc1,99,41,44
CC(C(=O)Nc1ccc(Br)cc1Br)N1CCN(C(=O)c2ccco2)CC1 (stereo unspecified),91,84,3
COc1cccc2cc(C(=O)N[C@@H](CC(C)C)C(=O)N[C@H](/C=N/NC(=O)N3CCN(C)CC3)CCc3ccccc3)oc12.Cl,85,73,1
Cc1cccc(S(=O)(=O)Nc2cccc(CCN3CCC(N4CCCCC4)CC3)c2)c1,87,13,15
CC(=O)Nc1nc(C(=O)Nc2ccc(-c3cccc(-c4nc5cc(F)ccc5[nH]4)c3)cc2)cs1,94,29,86

Compound,Inhibition [1] [%],Inhibition [2] [%],Inhibition [3] [%]
CCN1CCN(c2cc(C)c3cc(NC(=O)c4cncc(Br)c4)ccc3n2)CC1,97,63,3
CS(=O)(=O)Cc1ccc(Nc2nccc(NC3CCN(c4nccc(C(F)(F)F)n4)CC3)n2)cc1,88,23,34
CC(C)NC(=O)c1cccc(-c2cccc(OCCN3CCSCC3c3ccccc3)c2)c1 (stereo unspecified),89,45,24
O=C(Nc1cc(F)cc(F)c1)N[C@H]1CCN(CCCCCNC(=O)C2CC2c2ccc(Cl)c(Cl)c2)C1 (stereo partly specified),88,0,24
CC(=O)Nc1cccc(C(=O)Nc2cccc(-c3cccc(-c4nc5cc(F)ccc5[nH]4)c3)c2)c1,100,44,51
COc1ccc(CN2CCCN(Cc3cccc(NC(=O)c4ccc(-c5ccccc5)cc4)c3)CC2)cc1.O=C(O)C(F)(F)F,94,24,37
CCNC[C@@H](O)[C@H](Cc1ccccc1)NC(=O)c1cc2c3c(c1)c(CC)cn3CCS(=O)(=O)N2C.O=CO,99,65,0
CC(=O)N(C)c1cccc(CNc2cc(C)nc(Nc3ccc(C)cc3)n2)c1,97,21,8
O=C(O)C(F)(F)F.c1cc(OCCN2CCCC2)ccc1CNC1CCN(CC2CCCCC2)CC1,100,54,15
Clc1cccc(Cl)c1CCNCC1CCN(CC2CCCCC2)CC1.O=C(O)C(F)(F)F,98,94,39
CCN(CC)CCNC(=O)c1ccc(NC(=O)c2cn(-c3ccccc3)nc2-c2cccs2)cc1,100,94,30
O=C(/C=C/c1ccc(Cl)c(Cl)c1)NC1CCN(CCNC(=O)c2cccc(Cl)c2)CC1.O=C(O)C(F)(F)F,100,45,22
CCOc1ccc2c(=NN=Cc3ccccc3F)cc(C)[nH]c2c1,100,77,0
O=C(/C=C/c1ccc(Cl)c(Cl)c1)NCCCCCN1CCC(NC(=O)Nc2ccc(C(F)(F)F)cc2)CC1,94,34,58
Cl.N#Cc1ccc2c(c1)CCN(CCC1CCC(NC(=O)/C=C/c3cnc4ccccc4c3)CC1)CC2 (stereo unspecified),87,21,22
Br.CCc1ccccc1OCCCON1C(=N)N=C(N)NC1(C)C,95,97,77
CC[C@H]1CN(Cc2cccc(O)c2)CC[C@H]1CCCc1ccnc2ccc(O)cc12,100,98,14
COc1ccc(NC(=O)c2cc(-c3ccc(NC(C)=O)cc3)cnc2N)cc1,98,5,10
O=C(Nc1cccc(-c2nn3ccccc3c2-c2ccnc(Nc3cccc(-c4cnco4)c3)n2)c1)C1CCCCC1,95,99,71
O=C(Nc1ccccc1N1CCOCC1)c1ncoc1-c1ccccc1C(F)(F)F,89,60,0

# — ChEMBL document CHEMBL1157539, “Thousands of chemical starting points for antimalarial lead identification” (Nature, 2010)
